A short description of experiment [1]: optical density shifts of acrAB sulA E. coli – strain DRC41, OD650, 48 h, E. coli filamentation inducer project, primary screen (AID 1152).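 Further: E. coli MC1000 strain DRC41 lacking acrAB efflux pump and sulA.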 The settings on record: higher = more signal, called active from +8 up or from −8 down.
Experiment [2] is described as follows: probe aLefty1 binding on compound microarray – biochemical, small-molecule microarray, 635/667 nm fluorescence, primary screen (AID 1153).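 Further: score merges spot fluorescence with signal-to-noise ratio from the scanned slide images.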 The note with it: higher = more signal.
A short description of experiment [3]: plasmodial surface anion channel blockers, osmotic lysis – cell-based, P. falciparum Indochina, OD700, 1 h, primary screen (AID 1154). The note with it: P. falciparum Indochina infected RBC osmotic lysis, higher = more signal, called active from +8 up or from −8 down.
Experiment [4] in a line: plasmodial surface anion channel blockers, osmotic lysis – cell-based, P. falciparum Indochina, OD700, 2 h, primary screen (AID 1155).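 Further: lysis reports solute entry through the parasite surface anion channel PSAC.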 The note with it: P. falciparum Indochina infected erythrocytes, higher = more signal, called active from +8 up or from −8 down.
A short description of experiment [5]: changes in parasitized red cell lysis, either direction – P. falciparum Indochina, OD700, 3 h, PSAC antagonist project, primary screen (AID 1156). The note with it: P. falciparum-infected erythrocytes, osmotic lysis, higher = more signal, called active from +8 up or from −8 down.
Experiment [6] in a line: plasmodial surface anion channel blockers, osmotic lysis – cell-based, P. falciparum Indochina, OD700, 18 h, primary screen (AID 1157). The note with it: P. falciparum Indochina infected erythrocytes, osmotic lysis OD700, 18 h; higher = more signal, called active from +8 up or from −8 down.
The nature of experiment [7]: S6 kinase pathway phospho-S6 level changes – cell-based, A549, cytoblot, luminescence, serum-stimulated, primary screen (AID 1158).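 Further: serum-stimulated A549 lung adenocarcinoma cells; signal is phosphorylated S6 detected by cytoblot immunostaining with HRP secondary.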 The settings on record: 5 h, higher = more signal.
The target in experiment [8] is NADPH oxidase 2 (Homo sapiens) (UniProt P04839). The experiment is described as follows: compounds shifting NOX2 Amplex Red fluorescence – cell-based, HEK293-NOX2, PMA-stimulated, NOX inhibitor project, primary screen (AID 1159). Further: test concentration not given here. The note with it: 45 min, higher = more signal, called active from +8 up or from −8 down.
NADPH oxidase 2 (Homo sapiens), sequence (P04839 whole entry, looked up): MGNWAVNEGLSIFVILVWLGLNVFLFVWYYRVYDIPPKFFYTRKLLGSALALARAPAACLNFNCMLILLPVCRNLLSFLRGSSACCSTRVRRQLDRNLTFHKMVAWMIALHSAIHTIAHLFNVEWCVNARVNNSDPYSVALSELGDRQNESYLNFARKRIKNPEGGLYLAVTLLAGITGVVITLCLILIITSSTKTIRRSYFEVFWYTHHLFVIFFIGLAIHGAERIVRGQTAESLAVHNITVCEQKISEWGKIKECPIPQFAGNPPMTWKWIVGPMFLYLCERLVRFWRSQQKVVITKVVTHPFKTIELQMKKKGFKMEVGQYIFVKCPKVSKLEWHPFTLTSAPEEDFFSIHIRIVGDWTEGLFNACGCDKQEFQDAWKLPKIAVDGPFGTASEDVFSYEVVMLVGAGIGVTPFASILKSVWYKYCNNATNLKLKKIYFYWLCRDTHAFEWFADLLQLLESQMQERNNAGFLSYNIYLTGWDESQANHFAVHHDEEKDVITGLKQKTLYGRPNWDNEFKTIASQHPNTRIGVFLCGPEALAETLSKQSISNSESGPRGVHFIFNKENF
The target in experiment [9] is NADPH oxidase 4 (Homo sapiens) (UniProt Q9NPH5). As to the kind of experiment: compounds shifting NOX4 Amplex Red fluorescence – cell-based, HEK293-NOX4, tetracycline-induced, NOX inhibitor project, primary screen (AID 1160). The settings on record: HEK293-NOX4, Amplex Red H2O2 fluorescence, 45 min; higher = more signal, called active from +8 up or from −8 down.
NADPH oxidase 4 (Homo sapiens), sequence (Q9NPH5 whole entry, looked up): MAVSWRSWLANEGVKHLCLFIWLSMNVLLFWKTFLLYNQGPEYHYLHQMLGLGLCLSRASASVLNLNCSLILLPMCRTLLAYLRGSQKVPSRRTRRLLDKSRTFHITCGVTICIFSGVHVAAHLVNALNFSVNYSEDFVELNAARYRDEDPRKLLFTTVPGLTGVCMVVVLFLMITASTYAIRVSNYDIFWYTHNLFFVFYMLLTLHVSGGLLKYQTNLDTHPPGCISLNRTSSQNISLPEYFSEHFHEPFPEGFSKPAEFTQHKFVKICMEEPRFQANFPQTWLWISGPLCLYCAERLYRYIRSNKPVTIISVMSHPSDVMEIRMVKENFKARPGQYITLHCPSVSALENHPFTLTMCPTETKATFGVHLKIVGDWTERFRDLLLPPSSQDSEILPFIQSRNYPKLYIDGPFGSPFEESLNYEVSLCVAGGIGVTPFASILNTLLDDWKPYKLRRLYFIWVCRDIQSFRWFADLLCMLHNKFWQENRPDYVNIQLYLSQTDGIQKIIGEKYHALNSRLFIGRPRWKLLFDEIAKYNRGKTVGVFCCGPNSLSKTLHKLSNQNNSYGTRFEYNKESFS
Experiment [10] has as its target NADPH oxidase 5 (Homo sapiens) (UniProt Q96PH1). The experiment is described as follows: compounds shifting NOX5 Amplex Red fluorescence – cell-based, HEK293-NOX5, NOX inhibitor project, primary screen (AID 1161). The note with it: HEK293-NOX5, ionomycin, 45 min, higher = more signal.
The nature of experiment [11]: compound effects on lung adenocarcinoma cell viability – A549, calcein-AM fluorescence, 48 h, basal, profiling panel (AID 1162). Further: test concentration not given here. The note with it: higher = more signal.
Experiment [12] in a line: compound effects on differentiated 3T3-L1 adipocyte viability – cell-based, 3T3-L1 adipocytes, calcein-AM fluorescence, 48 h, basal, profiling panel (AID 1163). Further: test concentration not given here. The settings on record: 3T3-L1 adipocytes viability, higher = more signal.
A short description of experiment [13]: compound effects on hepatocellular carcinoma cell viability – HepG2, calcein-AM fluorescence, 48 h, basal, profiling panel (AID 1164). Further: test concentration not given here. The settings on record: higher = more signal.
A short description of experiment [14]: compound effects on multiple myeloma cell viability – MM1S, calcein-AM fluorescence, 48 h, basal, profiling panel (AID 1165).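 Further: viability of MM1S multiple myeloma cells under basal unstimulated conditions; test concentration not given here.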 The note with it: higher = more signal.
The nature of experiment [15]: calcein-AM signal in unstimulated myeloma cells – cell-based, calcein-AM fluorescence, 48 h, PK04 Diversity Set, profiling panel (AID 1166).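 Further: cells grown under basal conditions without added stimulus; test concentration not given here.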 The note with it: RPMI8226 myeloma viability, higher = more signal.
Experiment [16] is described as follows: JC-1 mitochondrial signal, unstimulated HepG2 cells – cell-based, JC-1 fluorescence, 24 h, 100 nL compound, profiling panel (AID 1167). Further: test concentration not given here. The settings on record: HepG2 mitochondrial potential, higher = more signal.
The nature of experiment [17]: JC-1 mitochondrial signal, unstimulated adipocytes – cell-based, JC-1 fluorescence, 3T3-L1 adipocytes, 24 h, 100 nL compound, profiling panel (AID 1168). Further: test concentration not given here. The note with it: JC-1 mitochondrial fluorescence, higher = more signal, called active from +8 up or from −8 down.
Experiment [18] is described as follows: JC-1 mitochondrial signal, unstimulated myeloma cells – cell-based, JC-1 fluorescence, RPMI8226, 24 h, 100 nL compound, profiling panel (AID 1169). Further: test concentration not given here. The note with it: JC-1 mitochondrial potential fluorescence, higher = more signal.
The nature of experiment [19]: JC-1 mitochondrial signal, unstimulated MM1S myeloma – cell-based, JC-1 fluorescence, 24 h, 100 nL compound, profiling panel (AID 1170). Further: test concentration not given here. The note with it: MM1S mitochondrial potential, higher = more signal.
Experiment [20] can be described thus: resazurin metabolic signal in A549 cells – cell-based, resazurin fluorescence, 24 h, PK04 Diversity Set, profiling panel (AID 1171). Further: test concentration not given here. The settings on record: A549 viability, higher = more signal, called active from +8 up or from −8 down.

Calls of active or inactive are those of the source.

NADPH oxidase 5 (Homo sapiens), sequence (Q96PH1 whole entry, looked up): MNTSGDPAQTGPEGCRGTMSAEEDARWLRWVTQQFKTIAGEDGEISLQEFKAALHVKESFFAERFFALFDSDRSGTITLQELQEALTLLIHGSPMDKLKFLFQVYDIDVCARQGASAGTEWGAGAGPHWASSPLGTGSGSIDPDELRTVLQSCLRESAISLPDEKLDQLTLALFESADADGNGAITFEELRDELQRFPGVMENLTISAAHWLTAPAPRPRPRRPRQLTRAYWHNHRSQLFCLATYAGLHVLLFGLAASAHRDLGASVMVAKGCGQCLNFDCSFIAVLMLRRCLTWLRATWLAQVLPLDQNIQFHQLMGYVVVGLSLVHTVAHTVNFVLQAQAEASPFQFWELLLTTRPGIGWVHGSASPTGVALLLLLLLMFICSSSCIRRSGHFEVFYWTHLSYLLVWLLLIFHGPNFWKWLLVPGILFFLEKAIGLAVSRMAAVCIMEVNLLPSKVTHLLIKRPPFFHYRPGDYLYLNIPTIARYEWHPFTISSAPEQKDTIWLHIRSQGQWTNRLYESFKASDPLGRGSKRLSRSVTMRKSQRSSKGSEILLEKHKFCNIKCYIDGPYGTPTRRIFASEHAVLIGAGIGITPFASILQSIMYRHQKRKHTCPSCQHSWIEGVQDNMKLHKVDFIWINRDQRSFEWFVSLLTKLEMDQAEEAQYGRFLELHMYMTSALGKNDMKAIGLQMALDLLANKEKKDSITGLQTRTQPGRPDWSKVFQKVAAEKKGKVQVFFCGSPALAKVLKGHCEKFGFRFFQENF

With `C[C@]1(C(=O)NC2CC2)c2ccccc2C(=O)N(Cc2ccc(OC(F)(F)F)cc2)[C@H]1c1ccc(CO)cc1`, the z-score in experiment [1] is 0.323 (inactive); in experiment [3], 3.33 (inactive); in experiment [4], 0.258 (inactive); in experiment [5], 4.64 (inactive); in [6], 0.0105 (inactive); in experiment [7], -0.111. Further, the z-score in [8] was 0.264 (inactive); in experiment [9], 0.731 (inactive); in experiment [10] it was 0.138; in [11], -0.176; in [12] it was -0.138; in experiment [13], 0.415. For the same compound, the z-score in experiment [14] is -0.105; in experiment [15] it was 0.142; in [16], 2.32; in [17] it was -0.116 (inactive); in experiment [18], 0.917; in experiment [19], -0.316. Besides, the z-score in experiment [20] is 0.306 (inactive). The compound also gave a composite z-score in experiment [2] of -0.0186.

Consider `NC(=O)NCC#Cc1ccc2c(c1)[C@]1(C(=O)N2)[C@H](C(=O)Nc2nc3ccccc3s2)[C@H]2C(=O)O[C@H](c3ccccc3)[C@H](c3ccccc3)N2[C@@H]1c1ccc(O)cc1`, for which the z-score was 0.996 (inactive) in [1]; 2.92 (inactive) in [3]; 2.35 (inactive) in experiment [4]; 0.962 (inactive) in experiment [5]; 1.19 (inactive) in experiment [6]; -0.0609 in [7]. Also, the z-score in [8] is -0.23 (inactive); in [9], -1.27 (inactive); in experiment [10] it was 0.16; in [11] it was 0.234; in experiment [12], 1.28; in [13], 0.28. Also, the z-score was -0.614 in experiment [14]; 0.76 in experiment [15]; -3.35 in experiment [16]; 0.588 (inactive) in experiment [17]; -0.937 in experiment [18]; -1.9 in experiment [19]. For the same compound, in [20], the z-score is 1.78 (inactive). Further, the composite z-score in experiment [2] came out at 0.315.

Turning to `O=C1OC[C@@H](c2ccccc2)N2CC(/C=C/c3ccccc3)=CC12` (stereo not given in full), the z-score is -0.107 (inactive) in experiment [1]; 18.1 (active) in [3]; 3.85 (inactive) in [4]; 2.22 (inactive) in experiment [5]; 1.55 (inactive) in experiment [6]; -0.126 in [7]. Also, the z-score in experiment [8] is 0.724 (inactive); in [9], -0.598 (inactive); in experiment [10], 0.967; in [11] it was -0.488; in experiment [12], -0.125; in [13], -0.255. Besides, the z-score is -0.0482 in [14]; -0.267 in experiment [15]; -0.251 in experiment [16]; 0.291 (inactive) in experiment [17]; -0.306 in experiment [18]; 0.00388 in [19]. The z-score in [20] was 1.05 (inactive). Moreover, the composite z-score in experiment [2] was -0.469.

Take `NCCCCCCNC(=O)[C@@H]1C[C@@H]2C(=O)N3CCC[C@H]3C(=O)N2[C@@H]1c1ccc(O)cc1`: the z-score was -1.12 (inactive) in experiment [1]; 1.67 (inactive) in experiment [3]; 0.026 (inactive) in experiment [4]; -0.653 (inactive) in [5]; 0.105 (inactive) in experiment [6]; -0.164 in [7]. Also, the z-score in [8] is 0.162 (inactive); in [9], 0.116 (inactive); in experiment [10] it was -0.515; in experiment [11], -0.428; in [12], 0.548; in experiment [13], 0.442. The z-score in [14] was -0.0269; in experiment [15], -0.292; in experiment [16] it was -0.0719; in [17] it was -0.202 (inactive); in [18], 0.0552; in experiment [19], 0.0553. Besides, the z-score in experiment [20] is -0.578 (inactive). The composite z-score in experiment [2] is -0.508.

The values are drawn from PubChem BioAssay.
